The campaign covered roughly 5,500 compounds. About 2,000 (36%) were called active. Another 18% or so got no clear call; they are omitted. Rule as the data show it: active = normalized growth mostly below about 0.91 (no sharp cut-off); inconclusive = no clear call, values can overlap the other calls; inactive = mostly above about 0.92. The list shows a part of the results.
Experiment: chemical genetic growth profiling, strain panel (AID 1159580);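 also: tested at 20 µM; growth read once vehicle control cultures reached saturation at 30 °C; 1 = growth at the plate median or of vehicle wells; lower values mean less growth of the strain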
Conditions: growth OD

Measured: normalized growth

CCCCCCCCCCCCCC(=O)OC1C(C)C2(O)C(C=C(CO)CC3(O)C(=O)C(C)=CC32)C2C(C)(C)C12OC(C)=O (centres undefined)
inactive: S. cerevisiae deletion strains, locus YJR043C, strain POL32, hits give low values 1.03 | S. cerevisiae deletion strains, locus YJR075W, strain HOC1, hits give low values 1 | S. cerevisiae deletion strains, locus YKL009W, strain mrt4, hits give low values 0.973 | S. cerevisiae deletion strains, locus YKL068W, hits give low values 1.01 | S. cerevisiae deletion strains, locus YKL085W, strain MDH1 (second series), hits give low values 0.966 | S. cerevisiae deletion strains, locus YKL085W, strain MDH1, hits give low values 0.966 | S. cerevisiae deletion strains, locus YKL160W, strain elf1, hits give low values 1 | S. cerevisiae deletion strains, locus YKL190W, strain CNB1, hits give low values 1.02 | S. cerevisiae deletion strains, locus YKR001C, strain vps1, hits give low values 0.981 | S. cerevisiae deletion strains, locus YKR026C, strain gcn3, hits give low values 0.964 | S. cerevisiae deletion strains, locus YKR091W, strain srl3, hits give low values 0.979 | S. cerevisiae deletion strains, locus YLL001W, strain dnm1, hits give low values 0.991 | S. cerevisiae deletion strains, locus YLL026W, hits give low values 0.988 | S. cerevisiae deletion strains, locus YLL041C, strain sdh2, hits give low values 0.984 | S. cerevisiae deletion strains, locus YLR027C, strain aat2, hits give low values 0.992 | S. cerevisiae deletion strains, locus YLR039C, strain RIC1, hits give low values 1.06 | S. cerevisiae deletion strains, locus YLR058C, strain SHM2, hits give low values 0.996 | S. cerevisiae deletion strains, locus YLR102C, strain apc9, hits give low values 0.998 | S. cerevisiae deletion strains, locus YLR221C, strain rsa3, hits give low values 0.972 | S. cerevisiae deletion strains, locus YLR258W, strain gsy2, hits give low values 0.988 | S. cerevisiae deletion strains, locus YLR262C, strain YPT6 (second series), hits give low values 0.993 | S. cerevisiae deletion strains, locus YLR262C, strain YPT6, hits give low values 0.988 | S. cerevisiae deletion strains, locus YLR268W, strain sec22, hits give low values 1.01 | S. cerevisiae deletion strains, locus YLR320W, strain mms22, hits give low values 0.974 | S. cerevisiae deletion strains, locus YLR330W, strain CHS5, hits give low values 0.997 | S. cerevisiae deletion strains, locus YLR342W, strain FKS1 (second series), hits give low values 1.03 | S. cerevisiae deletion strains, locus YLR342W, strain FKS1, hits give low values 0.982 | S. cerevisiae deletion strains, locus YLR357W, strain rsc2, hits give low values 0.954 | S. cerevisiae deletion strains, locus YLR370C, strain arc18, hits give low values 0.988 | S. cerevisiae deletion strains, locus YLR371W, strain rom2, hits give low values 0.994 | S. cerevisiae deletion strains, locus YLR384C, strain iki3, hits give low values 0.99 | S. cerevisiae deletion strains, locus YLR418C, strain cdc73, hits give low values 0.973 | S. cerevisiae deletion strains, locus YML016C, strain PPZ1, hits give low values 1.03 | S. cerevisiae deletion strains, locus YML032C, strain rad52, hits give low values 0.976 | S. cerevisiae deletion strains, locus YML120C, strain ndi1, hits give low values 0.983 | S. cerevisiae deletion strains, locus YML124C, strain tub3, hits give low values 0.998 | S. cerevisiae deletion strains, locus YMR058W, strain fet3, hits give low values 0.983 | S. cerevisiae deletion strains, locus YMR078C, strain ctf18, hits give low values 0.991 | S. cerevisiae deletion strains, locus YMR125W, strain sto1, hits give low values 0.993 | S. cerevisiae deletion strains, locus YMR129W, hits give low values 0.976 | S. cerevisiae deletion strains, locus YMR205C, strain PFK2, hits give low values 0.926 | S. cerevisiae deletion strains, locus YMR223W, strain ubp8, hits give low values 0.971 | S. cerevisiae deletion strains, locus YMR231W, strain pep5, hits give low values 0.986 | S. cerevisiae deletion strains, locus YMR263W, strain SAP30, hits give low values 1 | S. cerevisiae deletion strains, locus YMR307W, strain GAS1, hits give low values 0.922 | S. cerevisiae deletion strains, locus YNL067W, strain RPL9B, hits give low values 1.01 | S. cerevisiae deletion strains, locus YNL071W, strain lat1, hits give low values 0.991 | S. cerevisiae deletion strains, locus YNL128W, strain TEP1, hits give low values 1.01 | S. cerevisiae deletion strains, locus YNL153C, strain GIM3, hits give low values 0.999 | S. cerevisiae deletion strains, locus YNL209W, strain ssb2, hits give low values 0.99 | S. cerevisiae deletion strains, locus YNL233W, strain BNI4, hits give low values 1 | S. cerevisiae deletion strains, locus YNL248C, strain rpa49, hits give low values 0.995 | S. cerevisiae deletion strains, locus YNL250W, strain rad50, hits give low values 0.981 | S. cerevisiae deletion strains, locus YNL271C, strain bni1, hits give low values 1 | S. cerevisiae deletion strains, locus YNL298W, strain CLA4, hits give low values 0.976 | S. cerevisiae deletion strains, locus YNL307C, strain MCK1, hits give low values 0.99 | S. cerevisiae deletion strains, locus YNL322C, strain KRE1 (second series), hits give low values 0.978 | S. cerevisiae deletion strains, locus YNL322C, strain KRE1, hits give low values 0.997 | S. cerevisiae deletion strains, locus YNR049C, strain mso1, hits give low values 0.981 | S. cerevisiae deletion strains, locus YNR052C, strain pop2, hits give low values 0.995 | S. cerevisiae deletion strains, locus YOL006C, strain TOP1, hits give low values 1.03 | S. cerevisiae deletion strains, locus YOL012C, strain htz1 0.932 | S. cerevisiae deletion strains, locus YOL147C, strain pex11, hits give low values 0.99 | S. cerevisiae deletion strains, locus YOR001W, strain rrp6, hits give low values 1.01 | S. cerevisiae deletion strains, locus YOR061W, strain CKA2, hits give low values 1.02 | S. cerevisiae deletion strains, locus YOR069W, strain VPS5, hits give low values 1.02 | S. cerevisiae deletion strains, locus YOR070C, strain gyp1, hits give low values 0.987 | S. cerevisiae deletion strains, locus YOR080W, strain dia2, hits give low values 0.977 | S. cerevisiae deletion strains, locus YOR083W, strain WHI5, hits give low values 1.01 | S. cerevisiae deletion strains, locus YOR106W, strain vam3, hits give low values 0.999 | S. cerevisiae deletion strains, locus YOR136W, strain idh2, hits give low values 0.981 | S. cerevisiae deletion strains, locus YOR144C, strain elg1, hits give low values 1 | S. cerevisiae deletion strains, locus YOR184W, strain ser1, hits give low values 0.979 | S. cerevisiae deletion strains, locus YOR265W, strain rbl2, hits give low values 0.997 | S. cerevisiae deletion strains, locus YOR270C, strain vph1, hits give low values 0.948 | S. cerevisiae deletion strains, locus YOR290C, strain snf2, hits give low values 0.947 | S. cerevisiae deletion strains, locus YOR316C, strain cot1, hits give low values 0.994 | S. cerevisiae deletion strains, locus YPL051W, strain arl3, hits give low values 1.02 | S. cerevisiae deletion strains, locus YPL055C, strain LGE1, hits give low values 1.02 | S. cerevisiae deletion strains, locus YPL078C, strain atp4, hits give low values 0.989 | S. cerevisiae deletion strains, locus YPL106C, strain sse1, hits give low values 0.985 | S. cerevisiae deletion strains, locus YPL240C, strain hsp82, hits give low values 0.961 | S. cerevisiae deletion strains, locus YPL241C, strain CIN2, hits give low values 0.972 | S. cerevisiae deletion strains, locus YPR119W, strain clb2, hits give low values 0.993 | S. cerevisiae deletion strains, locus YPR141C, strain kar3, hits give low values 0.986 | S. cerevisiae deletion strains, locus YPR163C, strain tif3, hits give low values 0.998 | S. cerevisiae deletion strains, locus YPR167C, strain met16, hits give low values 1 | S. cerevisiae deletion strains, strain wtn01, hits give low values 1.01 | S. cerevisiae strains, strain wild type, hits give low values 1.04
